Here are results for 38 compounds from PubChem BioAssay (NCI).

Structures are written as SMILES. Compounds without any hit were thinned out: in the full panel of roughly 83,000, 20% have a hit.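 Growth was measured after 48 h exposure to one concentration of compound in 96-well plates. Values under 10 count as active.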 Values without a mark were called inactive. Activity calls are given as the source filed them.

The subject of this assay is HS 578T breast. Put plainly: NCI-60 one-dose screen, 48 h (100 = growth as untreated, 0 = no growth, -100 = all killed). The following applies: 10 µM unless noted.
As for `COc1cccc(-c2nn(-c3ccccc3)cc2-c2ccnc(NCCCN)c2)c1`, the growth is 43.6%.
With `Cn1cnc2c1c(=O)n(CCC(=O)Nc1ccc(F)cc1)c(=O)n2C` the figure was 106%.
To `C=C(C)[C@@H]1CC[C@]2(C=O)CC[C@]3(C)[C@H](CC[C@@H]4[C@@]5(C)C/C(=C/c6cccnc6)C(=O)C(C)(C)[C@@H]5CC[C@]43C)[C@@H]12` belongs 87.4%.
Turning to `CN(C)c1cccc2[nH]c(-c3[nH]ncc3Nc3ccnc(N)n3)nc12`, the growth is -13.8% (active).
To `O=Cc1nc2ccccc2[nH]1` belongs 95.4%; to `COc1cc2nc(Cl)nc(Nc3cccc(C(=O)/C=C/c4ccc(Br)cc4)c3)c2cc1OC`, 98.4%.
To `CC[C@H](CC[C@@H](C)[C@H]1CC[C@H]2[C@@H]3/C(=C/c4cccnc4)C(=O)C4=CC(=O)CC[C@]4(C)[C@H]3CC[C@]12C)C(C)C` belongs 107%; to `C=C(C)[C@@H]1CC[C@]2(c3nnc(-c4ccncc4)o3)CC[C@]3(C)[C@H](CC[C@@H]4[C@@]5(C)CCC(=O)NC(C)(C)[C@@H]5CC[C@]43C)[C@@H]12`, 95.8%.
As for `COc1cc(NC(C)CN(CC(C)C)C(C)C)c2ncccc2c1` (stereo not drawn), the growth is 115%.
`Nc1c2c(nc3ccc(Cl)cc13)CC(c1ccccc1)CC2=O` (stereo not drawn): the growth was 73.5%.
In the case of `COC(=O)[C@]12CC[C@@H](C)[C@H](C)[C@@H]1C1=CC[C@@H]3[C@@]4(C)C[C@@H](O)[C@H](O)[C@@](C)(CO)C4=CC[C@@]3(C)[C@]1(C)CC2`, the growth was -35.1% (active).
To `CCC1C(=O)COC1=O` (stereo not drawn) belongs 99.1%; to `C=C(C)[C@@H]1CC[C@]2(C)[C@H](CC=C3[C@@H]4CC(C)(C)CC[C@]4(C(=O)OC)CC[C@]32C)[C@@]1(C)CC/C(N)=N/O`, 72.4%.
Consider `O=C(/C=C/c1cccc2ccccc12)Nc1ncc(Cc2ccccc2)s1`, for which the growth is 12.7%.
As for `N#Cc1c(-c2ccc(O)cc2)c2c(N)nn(-c3ccccc3)c2[nH]c1=O`, the growth was 104%.
On to `COc1ccc(-c2c(-c3nc4ccc(N5CCOCC5)cc4[nH]3)[nH]c(C)c2C(C)=O)cc1`, for which the growth is 22.3%.
With `c1ccc(-c2nc(Nc3ccc(-c4nc5ccccc5[nH]4)cc3)nc(N3CCOCC3)n2)cc1` the figure was -39.9% (active); with `Cc1cc2nc3c4cc(Cl)ccc4n(CCN(C)C)c3nc2cc1C`, 45.5%.
For the compound `Cc1cc(N2CCOCC2)nc(N(CCCNc2ccnc3cc(Cl)ccc23)Cc2ccco2)n1`, the growth is 69.5%.
`Cc1cc(N(CCNc2ccnc3cc(Cl)ccc23)Cc2ccco2)nc(Cl)n1`: the growth was 6.7% (active).
For `COc1ccc(/C=C/C(=O)NCCO)cc1`, the growth is 92.4%.
With `O=C1NC(c2ccc(Cl)c(Cl)c2)=C/C1=C\c1ccccc1`, the growth is 66.3%.
To `N#C/C(=C\c1ccc(-c2ccccc2)o1)c1nc(-c2ccco2)cs1` belongs 95.7%; to `C=C1C(=O)O[C@H]2[C@H]1CC/C(COC(=O)NCc1c[nH]c3ccccc13)=C\CC[C@@]1(C)O[C@@H]21`, 87.1%.
Consider `Cn1cc(-c2csc(-c3cn(CCN)c4ccccc34)n2)c2cccnc21`, for which the growth is 67.6%.
With `C=C(C)[C@@H]1CC[C@]2(C)[C@H](CC[C@@H]3[C@H]4[C@H]5OC[C@@]4(CCC5(C)C)CC[C@]32C)[C@@]1(C)CCCN` the figure was 109%.
As to `CC[C@]12C=CCN3CC[C@@]4(c5cc([C@H]6CCC(=O)N6)c(OC)cc5N(C)[C@H]4[C@@](O)(C(=O)OC)[C@@H]1OC(C)=O)[C@@H]32`, the growth is 113% [2.5 µM].
To `COc1cc2c(cc1-c1c(C)noc1C)ncc1nc(C3CCCCC3)n([C@@H](C)COC(F)F)c12` belongs 14.3%; to `COc1ccc(/C=C(\C#N)c2cc3ccccc3n2S(C)(=O)=O)cc1`, 95.6%; to `CCc1cccc(CC)c1NC(=O)c1sc2nc3c(cc2c1N)CCCC3`, 65.2%.
To `O=C1CCC/C=C\C[C@H]2C=C(Cl)C(=O)/C2=C/C[C@H](CCCCC(F)(F)F)OC(=O)CCC/C=C\C[C@H]2C=C(Cl)C(=O)/C2=C/C[C@H](CCCCC(F)(F)F)O1` belongs 21.8% [7.5 µM].
To `COc1cc(-c2cc3ncccc3c3nc(N)c4cccnc4c23)cc(OC)c1OC` belongs 16.8%.
For `COC(=O)[C@]12CC[C@@H](C)[C@H](C)[C@@H]1C1=CC[C@@H]3[C@@]4(C)C[C@@H](OC(C)=O)[C@H](O)[C@@](C)(CO)[C@@H]4[C@H](O)C[C@@]3(C)[C@]1(C)CC2`, the growth is -50.5% (active).
To `Cc1ccc(N(CC(=O)Nc2ccc(S(=O)(=O)NC3CCN(C)CC3)cc2)S(=O)(=O)c2ccc(Cl)cc2)cc1` belongs 69.5%; to `N#CC1=C(N)Oc2ccc3ccccc3c2C1c1ccccc1` (stereo not drawn), 23.8%.
As to `COc1ccc(C(=O)/C=C/c2cc(-c3cc(OC)c(OC)c(OC)c3)n[nH]2)cc1OC`, the growth was 57.1%.
`Cn1c(/C(C#N)=C/c2ccc3ccccc3c2)cc2ccccc21`: the growth was 23.8%.
On to `CCN(CC)c1ccc(/C=C/c2cc(C)c3ccccc3n2)cc1`, for which the growth is 93.8%.
